Pf growth 48h: inhibits P. falciparum growth in the first generation, 48 h; P. falciparum luciferase growth in erythrocytes, 48 h; Potency, µM (titrated, usually from 28.7 µM), actives largely listed as inhibitors; hit rate 5.9% among 310,000
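Compounds are pin-transferred into medium, infected erythrocytes (2% hematocrit, 0.1% parasitemia final) are added, and plates sit one parasite generation at 37 C in 5% CO2. Detection reagent is then added and luminescence measured.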
SARS PLP yeast: SARS-CoV PLP inhibition in yeast | S. cerevisiae expressing SARS-CoV PLpro, growth rescue | Potency, µM (top dose mostly 32.9 µM), hits mostly activators | hit rate 0.19% among 330,000; calls by dose curve; note: nearly all actives have a fitted effect of over 55% in size
Sm TGR inh: inhibitors of Schistosoma mansoni thioredoxin glutathione reductase; purified TGR, DTNB reduction, TNB absorbance 405 nm; Potency, µM (series often up to 114 µM), usual class: inhibitors; hit rate 3% among 360,000; note: nearly all actives have a fitted effect of over 60% in size
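First, TGR (20 nM dispensed) and NADPH were mixed with compound. Second, a 15 min room-temperature incubation followed. Third, further NADPH and then DTNB were added to start the reaction. Finally, TNB absorbance was monitored kinetically.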
Pf growth 96h: P. falciparum growth inhibition at 96 hour, primary screen for plastid delayed-death inhibitors; hit rate 6.9% among 320,000; P. falciparum luciferase reporter growth, 96 h; Potency, µM (top dose mostly 28.7 µM), actives largely listed as inhibitors; AID 504834
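Infected RBCs, 2% Hct / 0.05% parasitemia final; luciferase-reporter P. falciparum; cpd 96 h, 37 C, 5% CO2; luciferase detection reagent; luminescence.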
Large screens that a line does not name were inactive. In the library only some 12% were active in any assay of this set; here they are far more common. Unless noted, calls come from the whole dose curve; as a rule, active = well fitted curve in the direction sought with a large enough effect; inconclusive = small, poorly fitted or top-dose-only effect, or another doubt; inactive = no such curve, though single readings can be large; an effect the other way counts as inactive or inconclusive.

O=C(O)CCCc1ccc(N(CCCl)CCCl)cc1	Pf growth 48h inconclusive, Sm TGR inh 50µM, Pf growth 96h inconclusive
COc1cc(CNCC(O)c2ccccc2)ccc1OCc1ccc(Cl)nc1 (stereo unspecified)	Pf growth 96h 3.7µM (no result: Pf growth 48h)
CCOc1ccc2oc(C(=O)N(C)CCc3ccc(OC)c(OC)c3)c(C)c2c1	Pf growth 48h inconclusive, Pf growth 96h inconclusive
Cn1c(N)c(C(=O)COC(=O)CC(NC(=O)c2ccccc2Cl)c2ccccc2)c(=O)n(C)c1=O (stereo unspecified)	Pf growth 48h 1.3µM, Pf growth 96h inconclusive
Cc1ccc(NC(=O)C2C3C=CC(O3)C2C(=O)O)c(C)c1 (stereo unspecified)	Sm TGR inh 35µM
O=C(NC1CCCC1)c1cccc(Cl)c1	none
Cc1csc(Nc2nc(N)c(C(=O)Nc3ccccc3)o2)n1	Pf growth 96h 3.3µM
O=C1NC(=O)C(=Cc2coc3ccccc3c2=O)C(=O)N1	Sm TGR inh 16µM
Nc1c(C(=O)NCCN2CCOCC2)c2nc3ccccc3nc2n1Cc1ccccc1	Pf growth 48h inconclusive, Pf growth 96h inconclusive
CN(C)c1cc[n+](CC(=O)Nc2ccc(Cl)c([N+](=O)[O-])c2)cc1	Pf growth 48h 1.2µM
CCOc1ccc(CNC(=O)C2Cc3cc(S(=O)(=O)N4CCCC4)ccc3N2C(C)=O)cc1 (stereo unspecified)	Pf growth 96h inconclusive
NC(=O)Cn1c(=O)n(C2CCCCC2)c(=O)c2c3c(sc21)CCCCC3	Pf growth 48h inconclusive, Pf growth 96h 2.3µM
O=C(Nc1ccccc1-c1ccccc1)C(c1ccccc1)c1ccccc1	Pf growth 48h inconclusive, Pf growth 96h 1.7µM
CCCn1ncc(CN2CCCC(C(=O)c3cccc(OC(C)C)c3)C2)c1C (stereo unspecified)	Pf growth 48h 13µM, Pf growth 96h 12µM
COc1ccc2c(c1)O[C@H](c1ccc3c(c1)OCO3)[C@@H](OC(=O)N[C@H]1CCCc3ccccc31)C2=O	none
COc1cc(OC)cc(-c2cc3nc(C)c(CCC(=O)NC(C)CCc4ccco4)c(C)n3n2)c1 (stereo unspecified)	Pf growth 48h 9.3µM
CCOC(=O)C1CCN(Cc2ccc(C(=O)OC)cc2)CC1	none (no result: Pf growth 96h)
CC1CN(C(=O)COC(=O)c2cccc(S(=O)(=O)N3CCc4ccccc43)c2)CC(C)O1 (stereo unspecified)	none (no result: Pf growth 48h, Sm TGR inh, Pf growth 96h)
Cc1nnc(NC(=O)CSc2ccccn2)s1	Pf growth 96h 13µM
CCN1CCN(c2ccc(S(=O)(=O)N3CCCCC3)cc2NC(=O)CC(C)c2ccccc2)CC1 (stereo unspecified)	Pf growth 48h 9.3µM, Pf growth 96h inconclusive
Cn1ncc2c(Nc3ccc(Cl)c(Cl)c3)ncnc21	none
Cc1cc(C(=S)N2CCOCC2)c(C)n1-c1ccc(F)cc1	Pf growth 48h inconclusive (no result: Sm TGR inh)
N#CCc1nc2ccc(S(=O)(=O)N3CCOCC3)cc2s1	Pf growth 48h 15µM, Pf growth 96h 13µM
O=C(C[n+]1cc(-c2ccc(F)cc2)n2c1CCC2)N1c2ccccc2Sc2ccccc21	Pf growth 48h 13.1µM, Pf growth 96h inconclusive
CCOC(=O)C1=CN(c2cccc(F)c2)C=C(C(=O)OCC)C1c1cc(OC)c(O)c([N+](=O)[O-])c1	Pf growth 48h 10.4µM, Pf growth 96h inconclusive
O=C(Nc1ccc(F)cc1F)c1ccc(-n2cccn2)c([N+](=O)[O-])c1	Sm TGR inh 45µM
COc1cccc(NC(=O)CN2CCc3ccccc3C2)c1	none
COc1ccccc1NC(=O)CCCCCN1C(=O)c2cccc([N+](=O)[O-])c2C1=O	none
CCCC(=NCCc1c(C)[nH]c2ccccc12)C1=C(O)CC(c2ccccc2)CC1=O (stereo unspecified)	Pf growth 48h 13µM
CCOc1ccc(Cl)cc1C(c1c(C)[nH][nH]c1=O)c1c(C)[nH][nH]c1=O	Sm TGR inh inconclusive
O=C(NNC(=O)c1cccnc1Cl)c1ccc(F)cc1	none
COc1ccc(CCNC2=C(Cl)C(=O)N(CCc3ccccc3)C2=O)cc1OC	Pf growth 96h inconclusive (no result: Pf growth 48h)
COC(=O)C1=C(c2ccc(C(C)=O)cc2)C[C@@H]2CC[C@H]1N2C(=O)NC(C)C	Sm TGR inh 35.5µM
O=C(NCc1ccncc1)C12CC3CC(CC(C3)C1)C2	none
C=CCN(c1ccccc1)S(=O)(=O)c1cccc(C(=O)NC2CCN(Cc3ccccc3)CC2)c1	Pf growth 48h 10µM, Pf growth 96h 12µM
CC1CCN(c2nnc(-n3cccc3CNc3cccc(F)c3)s2)CC1	none (no result: Pf growth 48h, SARS PLP yeast, Pf growth 96h)
Cc1ccccc1NC(=O)c1cc(C(=O)c2cc(Cl)ccc2O)cn(-c2ccccc2C)c1=O	Pf growth 48h 0.47µM, Pf growth 96h 0.74µM
Cc1onc(-c2ccccc2)c1C(=O)N/N=C/c1ccc([N+](=O)[O-])s1	Pf growth 48h 11.7µM, Pf growth 96h inconclusive
CCOc1ccc(CN(C(=O)c2cc3ccccc3oc2=O)C2CC2)cc1	Pf growth 48h 12µM
CN(Cc1ccc(Cl)cc1)C(=O)CNC(=O)C12CC3CC(CC(C3)C1)C2	Pf growth 48h 9.3µM, Pf growth 96h 10µM
CCOc1ccc(CNc2ccc3c(c2)ncn3C)cc1	Pf growth 96h 10µM
CC(Oc1ccc2c(=O)c(-c3ccc(Cl)cc3)c(C(F)(F)F)oc2c1)C(=O)O (stereo unspecified)	Pf growth 48h 10.4µM
COc1cc(C)cc(CN2CC=C(c3ccccc3)CC2)c1O	Pf growth 48h 1.17µM, Pf growth 96h inconclusive
CC(C)Cc1nnc(NC(=O)CSc2ccccn2)s1	Pf growth 96h inconclusive (no result: Pf growth 48h)
COc1ccc2sc(-c3ccc(S(C)(=O)=O)cc3)c(-c3ccc4c(c3)OCCO4)c2c1	none (no result: Pf growth 48h, Sm TGR inh, Pf growth 96h)
Cc1c(C(=O)N2CCN(Cc3ccccc3)CC2)oc2c1C(=O)CC(C)(C)C2	Pf growth 48h inconclusive
CCC(C)[C@H](NS(=O)(=O)c1ccc(C)cc1)C(=O)N1CCC(C(=O)N2CCC(C(N)=O)CC2)CC1 (stereo partly specified)	none
COc1ccc(NC(=O)COC(=O)c2ccc(Cl)c(S(N)(=O)=O)c2)c([N+](=O)[O-])c1	Pf growth 48h inconclusive
COc1cc(-c2c(C#N)c(N)nc3c2CCCC3)ccc1O	Sm TGR inh 20µM (no result: Pf growth 96h)
COc1ccc(-c2cc(-c3ccc(O)cc3)nc(N)c2C#N)cc1OC	Pf growth 96h inconclusive
CC1=Nc2ccc(Br)cc2C(c2ccccc2)N1CC(=O)NN (stereo unspecified)	Pf growth 48h inconclusive
CN1CCN(C(c2ccc(C(F)(F)F)cc2)c2ccc3cccnc3c2O)CC1 (stereo unspecified)	Pf growth 48h inconclusive, Sm TGR inh 0.32µM, Pf growth 96h inconclusive
COc1cc(/C=N/NC(=O)Cc2ccc(Br)cc2)cc(OC)c1O	Pf growth 96h 12µM
Cc1nn(-c2ccccn2)c2c1C(c1ccsc1)C1=C(CCCC1=O)N2 (stereo unspecified)	Pf growth 48h inconclusive
COc1ccc(NC(=S)NC(NC(=O)CF)C(Cl)(Cl)Cl)cc1[N+](=O)[O-] (stereo unspecified)	Sm TGR inh 35µM, Pf growth 96h inconclusive
COc1cccc(CN(C)C(=O)Cc2ccc(OC)c(S(=O)(=O)N3CCOCC3)c2)c1	Pf growth 48h inconclusive
COCCOC(=O)c1c(N)n(CCCN2CCOCC2)c2nc3ccccc3nc12	Pf growth 48h inconclusive
